Bioassay records deposited in PubChem BioAssay by The Scripps Research Institute Molecular Screening Center.
Hits are enriched below; roughly 1.6% of the tested compounds scored in any of these assays.
OPRM1-OPRD1 inv: inverse agonist of human OPRM1-OPRD1 heterodimerization; P35372+P41143; cell-based MOR-DOR heterodimer luminescence, inverse agonism; inhibition, % at 9.3 µM; 0.21% of 340,000 active; in the data active = inhibition above about 22%, passing the limit was not always enough;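 note: 0% = cells with DMSO and 100% = wells without cells with DMSO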
HTR2A ag: mouse HTR2A agonism via beta-arrestin recruitment | activation, % at 7.6 µM | 0.66% of 360,000 active | CHO-K1 mHTR2A beta-arrestin complementation, luminescence; percent of 30 µM serotonin response | AID 624169;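 active = activation above a run cutoff, the mean activation of all tested compounds plus 3 SD, cut at about 14% in these data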;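 note: 0% = plate median of compound wells and 100% = 30 µM serotonin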
HTR5A inv ctr: inverse agonist of human HTR5A in OPRM1-OPRD1 counter-screen; P47898; HTR5A cell line, luminescence, inverse agonism; inhibition, % at 9.3 µM; 0.083% of 340,000 active; AID 504634; in the data active = inhibition mostly above about 23%, no sharp cut-off; inactive = mostly below about 18%;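 note: 0% = cells with DMSO and 100% = no-cell wells with DMSO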
OPRM1-OPRD1 ag: OPRM1-OPRD1 heterodimerization agonism | P35372+P41143 | cells, luminescence | activation, % at 9.3 µM | 0.3% of 340,000 active | AID 504326;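 note: 0% = vehicle-treated cells and 100% = reference agonist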
HTR5A ag ctr: HTR5A agonism, opioid heterodimer counter-screen; HTR5A agonist assay, luminescence, cell-based; activation, % at 9.3 µM; 0.61% of 340,000 active; AID 504692; in the data active = activation mostly above about 9.5%, no sharp cut-off; inactive = mostly below about 7.6%;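 note: 0% = cells with vehicle only and 100% = reference agonist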
MOR-DOR ag conf: OPRM1-OPRD1 heterodimer agonism, confirmation; shares compounds with OPRM1-OPRD1 ag; cells, MOR-DOR heterodimerization, luminescence complementation; activation, % at 9.3 µM; 45% of 830 active;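 note: 0% = vehicle-treated cells and 100% = reference agonist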
HTR5A ag ctr2: activates human HTR5A in OPRM1-OPRD1 agonist counter-screen | 8% of 830 active | AID 504905 | HTR5A agonist counterscreen, cell luminescence | activation, % at 9.3 µM | shares compounds with OPRM1-OPRD1 ag; in the data active = activation above about 17%;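 note: 0% = vehicle-treated cells and 100% = reference agonist response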
Starred values were filed as active, the others as inactive; i = inactive; . = not tested or not shown. Cut-off read from the data, not from the text of the source, unless noted: active = activation above about 18%; inactive = the rest.

SMILES | OPRM1-OPRD1 inv | HTR2A ag | HTR5A inv ctr | OPRM1-OPRD1 ag | HTR5A ag ctr | MOR-DOR ag conf | HTR5A ag ctr2
Cc1cc(NN)nc(NS(=O)(=O)c2ccccc2Cl)n1 | -13.8 | -3.1 | -5.4 | 2.6 | 2.3 | . | .
CC(=O)Nc1ccc(CN2CCCC(C(=O)c3cccc(C(F)(F)F)c3)C2)cc1 (stereo not drawn) | -365.9 | -3.9 | 14.5 | 58.3* | 0.9 | 56.1* | -2.4
CC(NCc1cc(Br)ccc1OCC(=O)NCc1ccccc1)c1ccccc1 (stereo not drawn) | -169.2 | -8.1 | -1.7 | 33.0* | 0.6 | 18.6* | 4.4
Cn1ncc2c(=O)[nH]c(N)nc21 | 5.8 | 0.3 | 8.1 | -1.1 | -2.1 | . | .
CCCc1nc2c(=O)n(C)c(=O)nc-2n(C)n1 | -129.8 | 3.1 | -26.0 | 27.8* | 9.4* | 336.8* | -0.1
O=C(c1ccco1)N1CCN(Cc2c(Cl)cccc2Cl)CC1 | 17.6 | -0.9 | -2.0 | -3.4 | 0.7 | . | .
COc1ccc(-n2c3c(cc(C(=O)NNc4ccccc4C)c2=O)C(=O)CC(C)(C)C3)cc1 | -470.0 | -1.0 | -7.3 | 99.4* | 2.8 | 132.5* | -1.0
CC[C@]1(C(=O)OC)[C@H]2C(=O)N(Cc3ccccc3)C(=O)[C@H]2[C@H]2CN=C(SCc3ccc(C)cc3)N21 | 5.6 | -2.6 | 13.8 | -1.2 | -3.9 | . | .
Cn1nc(-c2ccccn2)nc2c(=O)n(C)c(=O)nc1-2 | -223.4 | 13.0 | -25.3 | 40.9* | 8.8 | 28.2* | 1.4
CC1(C(=O)O)CCCN1C(=O)c1cccc(C(F)(F)F)c1 (stereo not drawn) | . | 8.2 | . | . | . | . | .
Oc1ccc(F)c(CN2CCN(c3ncc(Cc4ccccc4)cn3)CC2)c1 | . | -6.4 | . | . | . | . | .
O=C(Nc1ccc2c(c1)OCCO2)c1ccco1 | 17.3 | 2.7 | 5.7 | -3.1 | -0.1 | . | .
COc1ccccc1N1CCN(C(c2cccs2)C(C)NC(=O)c2ccco2)CC1 (stereo not drawn) | -498.4 | 2.5 | -4.9 | 91.3* | 1.7 | 119.3* | 3.1
CC(=O)Nc1cc(-c2ccsc2)cn2c(-c3ccc(F)cc3)cnc12 | . | -6.9 | . | . | . | . | .
CC(C)c1ccc([C@@H]2O[C@H](C)CC3=C2C(=O)OC(C)(C)O3)cc1 | . | -1.9 | . | . | . | . | .
CCOC(=O)N1CCN(C(=O)C[C@@H]2C[C@@]3(C(=O)OCC)CCCC=C3N(Cc3ccco3)C2=O)CC1 | . | 4.6 | . | . | . | . | .
COc1ccc(CNC(=O)Cn2nc(C(F)(F)F)c(Br)c2C)cc1 | 13.9 | -4.7 | -5.4 | -3.0 | 1.4 | . | .
COc1ccc2[nH]c3c(=O)n(/N=C/[C@H]4C(C)C=C(C)CC4C)c(=O)[nH]c3c2c1 (stereo partly drawn) | -273.8 | -4.5 | -3.7 | 53.8* | 1.4 | 38.9* | 16.0
Cc1ccc(-n2cc(CNC(C)c3cnn(C)c3C)c(-c3ccc(F)cc3)n2)cc1 (stereo not drawn) | i | -2.9 | -23.9 | 221.9* | 7.6 | 33.9* | 10.7
COc1ccc(-n2c3c(cc(C(=O)NNc4ccccc4)c2=O)C(=O)CC(C)(C)C3)cc1 | i | 0.8 | 3.9 | 128.5* | -1.5 | -0.3 | 3.3
COc1ccc2c(CC(=O)Nc3ccc(OC)c(NS(=O)(=O)c4ccc(F)cc4)c3)coc2c1 | -118.0 | -3.6 | -8.8 | 18.9* | 2.8 | 5.8 | 0.6
Cc1ccc(-n2cc(CNC(C)c3cnn(C)c3)c(-c3ccc(F)cc3)n2)cc1 (stereo not drawn) | i | -3.0 | -3.0 | 366.0* | 1.6 | 439.8* | -0.3
Cc1ccc(C)c(N2CCN(S(=O)(=O)c3ccc(-c4ccc(=O)[nH]n4)o3)CC2)c1 | -107.6 | -1.6 | -0.6 | 20.1* | 5.3 | 15.6 | 3.0
O=C(c1[nH]c(C(F)(F)F)nc1-c1ccccc1)N1CCCN(Cc2ccc(F)cc2)CC1 | . | -0.4 | . | . | . | . | .
C[C@@H]1CN([C@H](C)CO)C(=O)CCCn2nncc2CO[C@H]1CN(C)C(=O)c1ccc2ccn(C)c2c1 | . | -0.9 | . | . | . | . | .
COc1ccc(OC)c(NC(=O)c2cc(-c3cc(Cl)ccc3O)n[nH]2)c1 | -111.7 | -4.8 | -47.2 | 19.2* | 9.3 | 0.4 | 12.4
